Assay [1] in a line: AP1 Signaling Pathway (AID 357; active = well fitted curve in either direction with a large enough effect, not every such curve was filed as active;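 also: ME-180 reporter cells stimulated with EGF at its EC50 level; % is scaled to controls: 0 for no effect and ±100 for the full control effect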). An outline of the steps: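 A ratiometric CCF4 readout (405 nm excitation; 460 and 530 nm emission) quantified AP-1-driven beta-lactamase in ME-180 cells after 5 h with compound and EC50 EGF; AC50 values were derived for activators and inhibitors.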
Assay [2] in a line: NFAT Signaling Pathway (AID 444; active = well fitted curve in either direction with a large enough effect, not every such curve was filed as active;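 also: carbachol stimulus at about its EC50 of 1 µM final; % is scaled to controls: 0 for no effect and ±100 for the full control effect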). Particulars: Jurkat NFAT-bla M1, carbachol, beta-lactamase ratio, 5 h; at 17.2 µM (top of the series) unless noted. A digest of the protocol:
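Read-out: CCF4 FRET ratio (460 nm/530 nm) after 1 h RT dye loading, used for %activity and AC50 from titration series. Cells: Jurkat NFAT-β-lactamase/M1 line, treated with compound plus 1 uM carbachol for 5 h, 37 °C.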

Assay [3] in a line: Stat Signaling Pathway (AID 446; active = well fitted curve in either direction with a large enough effect, not every such curve was filed as active;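 also: ME-180 cervical cancer cells given 40 pM IL-6 alongside compound; SIE-controlled beta-lactamase reporter measured as 460/530 nm FRET emission ratio; % is scaled to controls: 0 for no effect and ±100 for the full control effect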). An outline of the steps:
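ME-180 SIE-bla cells; overnight plating; cpd + IL-6 40 pM, 5 h, 37 C; LiveBLAzer 2.5 h RT; 460/530 nm emission ratio. Normalized to 300 pM IL-6 and 125 nM JAK inhibitor controls.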

Assay [4] addresses Glucocorticoid receptor (Homo sapiens) (UniProt P04150). As to the kind of experiment: GR-GFP Redistribution (AID 450;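 active = compounds whose dose series gives a full or clear partial fitted curve of increased nuclear translocation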; also: potency is read from the fitted curve at half-maximal effect). Particulars: U2OS GR-GFP nuclear translocation, laser cytometry, 2 h.
Assay [5] has the same target. The experiment in a line: GR-EFC Redistribution (AID 451; calls by dose curve; also: potency is read from the fitted curve at half-maximal effect). Particulars: CHO-K1 GR-EFC translocation, beta-gal luminescence, 2 h. An outline of the steps: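 Translocation of GR-ED fusion to nuclear EA restores b-gal, read by luminescence after 1 h room-temperature detection. Engineered CHO-K1 biosensor cells, 1,000/well, exposed 2 h at 37 C to titrations up to 46 uM final.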

Assay [6] concerns the target Mitogen-activated protein kinase 10 (Mus musculus) (UniProt Q61831). The experiment in a line: JNK3 AlphaScreen Assay (AID 530; active = well fitted curve in either direction with a large enough effect, not every such curve was filed as active;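 also: kinase came from lysate of stimulated human HepG2 cells; signal reports phosphorylation of biotinylated GST-cJun 1-79 at Ser73 with 10 µM ATP; % is scaled to controls: 0 for no effect and ±100 for the full control effect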). A digest of the protocol: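 Room-temperature AlphaScreen kinase assay; pre-activated HepG2 lysate as JNK3 source, biotin-GST-cJun(1-79) substrate, 10 uM ATP, compound 15 min preincubation.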
(In Alpha technology, singlet oxygen from a donor bead excites a nearby acceptor bead.)

Assay [7] addresses 3',5'-cyclic-AMP phosphodiesterase 4B (Homo sapiens) (UniProt Q07343). The experiment in a line: qHTS Assay for Inhibitors of PDE-IV (AID 607; active = well fitted activation curve with a large enough effect in the main read-out, with a control signal flat, not every such curve was filed as active; also: % of control where 0% means no effect). An outline of the steps:
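ACTOne HEK293 cells carry a modified cAMP-gated CNG channel and express endogenous PDE4; plated 1000 cells/well, compounds up to 22.9 uM final. Membrane-potential dye fluorescence (ex 535/em 590) was read; parental cells received 10 uM forskolin + 100 uM RO 20-1724.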
Background: Quantitative high-throughput screening tests each substance at several concentrations.

Assay [8] can be described thus: qHTS Assay for Lipid Storage Modulators (AID 1519; calls by dose curve). Particulars: Drosophila S3 cells, BODIPY lipid droplet/cell ratio, laser cytometry, cells loaded with oleic acid; for activity change, negative = inhibition: at 25.7 µM (top of the series). An outline of the steps: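 Cells seeded at 5,000 per well were treated with compounds over a concentration series and loaded with oleic acid (400 uM, as added). Lipid droplet fluorescence (488 nm excitation, 500-530 nm channel) was read by laser-scanning cytometry and normalized to 20 uM Triacsin C.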

Assay [9] concerns the target ATP-dependent 6-phosphofructokinase (Trypanosoma brucei brucei) (UniProt O15648). The experiment in a line: qHTS Assay to Find Inhibitors of T. brucei phosphofructokinase: hit validation (AID 492961). An outline of the steps: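 Measures ADP output of PFK (1.25 nM) at 0.1 mM ATP, 0.5 mM F6P, pH 8.0 TEA buffer with 5 mM MgCl2. No-enzyme wells define full inhibition; uninhibited enzyme wells define zero.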

Assay [10] concerns the target Ubiquitin carboxyl-terminal hydrolase 1 (Homo sapiens) (UniProt O94782). As to the kind of experiment: Inhibitors of USP1/UAF1: Pilot qHTS (AID 504865).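 Also: rhodamine fluorescence freed from ubiquitin-rhodamine substrate followed over time; top concentration of the series differs between compounds; % is scaled to controls: 0 for no effect and ±100 for the full control effect; nearly all actives have a fitted effect of over 35% in size.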 An outline of the steps:
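Deubiquitinase activity followed as kinetic rhodamine fluorescence release from 150 nM Ub-Rho. 1 nM USP1/UAF1 with compound, after 15 min room-temperature preincubation, in HEPES pH 7.8 buffer containing TCEP, EDTA, BSA and Tween-20.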

In assay [11] the target is Luciferin 4-monooxygenase (Photinus pyralis) (UniProt P08659). As to the kind of experiment: Biochemical firefly luciferase enzyme assay for NPC (AID 624030).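 Also: purified P. pyralis luciferase at 10 nM with luciferin and ATP substrate; 0% = DMSO and -100% = full luciferase inhibition by PTC124 control; nearly all actives have a fitted effect of over 70% in size.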 An outline of the steps:
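Direct inhibition of firefly luciferase enzyme (10 nM final, 50 mM Tris Acetate) assessed by luminescence within 5 minutes. Percent activity scaled between DMSO and PTC124 positive control, with concentration-effect curves classified by fit quality and response.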

The nature of assay [12]: qHTS profiling for inhibitors of Plasmodium falciparum proliferation (AID 504749).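 Also: 0% = DMSO vehicle and full inhibition = artemisinin control; nearly all actives have a fitted effect of over 60% in size.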 Particulars: P. falciparum in erythrocytes, SYBR Green DNA, 72 h, at 12.8 µM (top of the series). A digest of the protocol: (§1)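 Three-day growth assay of blood-stage parasites in erythrocytes (0.3% parasitemia, 2.5% hematocrit) at 37 C, 5% CO2, quantified by SYBR Green DNA staining after overnight detergent lysis.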

Another assay concerns C2A. The assay is described as above. Particulars: P. falciparum in erythrocytes, SYBR Green DNA, 72 h; series mostly up to 12.8 µM. An outline of the steps:
as §1

The subject of the next assay is CP191. Described as above. Particulars: P. falciparum in erythrocytes, SYBR Green DNA, 72 h; series mostly up to 12.8 µM. An outline of the steps: as §1
The subject of another assay is CP238. Described as above. Particulars: P. falciparum in erythrocytes, SYBR Green DNA, 72 h; series mostly up to 12.8 µM. An outline of the steps: as §1
The next assay has as its system CP256. The assay is described as above. Particulars: P. falciparum in erythrocytes, SYBR Green DNA, 72 h; series mostly up to 12.8 µM. An outline of the steps: as §1
Another assay relates to FAB9. The description is as above. Particulars: P. falciparum in erythrocytes, SYBR Green DNA, 72 h; series mostly up to 12.8 µM. An outline of the steps:
as §1

The test system of a further assay is JCK. The assay is described as above. Particulars: P. falciparum in erythrocytes, SYBR Green DNA, 72 h; series mostly up to 12.8 µM. An outline of the steps:
as §1

A further assay concerns SC27B. The assay is described as above. The settings on record: P. falciparum in erythrocytes, SYBR Green DNA, 72 h; series mostly up to 12.8 µM. An outline of the steps: as §1
Setting [13] is: measured here: cell count channel max response.
Where [14] appears, read: measured here: lipid channel max response.

Records with an inconclusive call do not appear. Activity calls are given as the source filed them. Unless noted, calls follow the shape of the dose curve; as a rule, active = well fitted curve in the direction sought with a large enough effect; inconclusive = small, poorly fitted or top-dose-only effect, or another doubt; inactive = no such curve, though single readings can be large; an effect the other way counts as inactive or inconclusive.

Sequence of ATP-dependent 6-phosphofructokinase (Trypanosoma brucei brucei) (O15648 whole entry, looked up): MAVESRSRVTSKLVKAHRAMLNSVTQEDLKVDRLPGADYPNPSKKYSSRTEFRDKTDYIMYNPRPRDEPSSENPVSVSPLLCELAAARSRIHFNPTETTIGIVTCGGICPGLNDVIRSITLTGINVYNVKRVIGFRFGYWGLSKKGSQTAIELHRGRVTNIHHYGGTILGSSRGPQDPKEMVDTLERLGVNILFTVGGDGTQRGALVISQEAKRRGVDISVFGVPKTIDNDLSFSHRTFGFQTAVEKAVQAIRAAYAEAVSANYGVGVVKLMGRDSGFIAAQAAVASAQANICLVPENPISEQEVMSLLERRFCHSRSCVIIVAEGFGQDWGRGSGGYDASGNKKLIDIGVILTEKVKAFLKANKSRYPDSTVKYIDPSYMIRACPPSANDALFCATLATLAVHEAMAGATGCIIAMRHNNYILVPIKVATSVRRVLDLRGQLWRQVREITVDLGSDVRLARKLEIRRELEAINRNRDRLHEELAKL
Sequence of 3',5'-cyclic-AMP phosphodiesterase 4B (Homo sapiens) (Q07343 whole entry, looked up): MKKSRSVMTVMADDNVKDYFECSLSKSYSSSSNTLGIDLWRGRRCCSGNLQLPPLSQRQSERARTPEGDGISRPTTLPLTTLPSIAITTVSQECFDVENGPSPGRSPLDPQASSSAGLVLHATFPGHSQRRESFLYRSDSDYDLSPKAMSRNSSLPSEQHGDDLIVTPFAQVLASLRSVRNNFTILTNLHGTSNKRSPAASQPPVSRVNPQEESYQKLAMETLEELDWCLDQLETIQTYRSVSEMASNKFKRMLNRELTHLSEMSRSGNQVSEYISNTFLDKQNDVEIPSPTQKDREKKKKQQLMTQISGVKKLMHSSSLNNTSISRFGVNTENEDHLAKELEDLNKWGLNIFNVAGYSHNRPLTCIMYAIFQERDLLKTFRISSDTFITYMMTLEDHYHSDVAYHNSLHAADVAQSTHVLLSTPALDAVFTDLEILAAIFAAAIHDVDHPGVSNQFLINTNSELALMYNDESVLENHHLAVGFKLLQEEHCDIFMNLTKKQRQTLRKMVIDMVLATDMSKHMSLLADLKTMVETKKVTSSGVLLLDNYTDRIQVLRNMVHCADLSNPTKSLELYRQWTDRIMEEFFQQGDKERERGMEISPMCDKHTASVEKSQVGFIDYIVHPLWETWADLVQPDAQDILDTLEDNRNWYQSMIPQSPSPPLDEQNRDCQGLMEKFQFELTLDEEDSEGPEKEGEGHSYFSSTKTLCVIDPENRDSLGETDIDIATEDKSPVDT
Sequence of Ubiquitin carboxyl-terminal hydrolase 1 (Homo sapiens) (O94782 whole entry, looked up): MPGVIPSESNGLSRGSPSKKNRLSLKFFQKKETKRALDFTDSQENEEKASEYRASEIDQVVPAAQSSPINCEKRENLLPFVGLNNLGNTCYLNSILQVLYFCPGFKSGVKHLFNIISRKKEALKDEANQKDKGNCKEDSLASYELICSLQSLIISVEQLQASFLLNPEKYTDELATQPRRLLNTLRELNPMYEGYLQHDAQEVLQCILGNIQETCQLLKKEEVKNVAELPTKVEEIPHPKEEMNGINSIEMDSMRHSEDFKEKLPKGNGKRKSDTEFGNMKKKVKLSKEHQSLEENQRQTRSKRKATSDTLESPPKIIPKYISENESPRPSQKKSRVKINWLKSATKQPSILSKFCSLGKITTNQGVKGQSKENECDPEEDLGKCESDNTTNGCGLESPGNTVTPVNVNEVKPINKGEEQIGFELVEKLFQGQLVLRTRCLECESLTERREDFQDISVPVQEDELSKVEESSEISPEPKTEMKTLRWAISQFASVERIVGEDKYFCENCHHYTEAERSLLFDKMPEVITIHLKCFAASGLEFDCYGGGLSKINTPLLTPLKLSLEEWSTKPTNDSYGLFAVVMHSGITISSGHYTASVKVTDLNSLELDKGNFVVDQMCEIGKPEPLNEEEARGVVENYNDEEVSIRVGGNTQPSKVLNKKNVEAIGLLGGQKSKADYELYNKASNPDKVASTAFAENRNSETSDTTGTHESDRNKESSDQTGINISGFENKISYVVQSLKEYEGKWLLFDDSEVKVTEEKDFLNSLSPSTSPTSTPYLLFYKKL
Sequence of Luciferin 4-monooxygenase (Photinus pyralis) (P08659 whole entry, looked up): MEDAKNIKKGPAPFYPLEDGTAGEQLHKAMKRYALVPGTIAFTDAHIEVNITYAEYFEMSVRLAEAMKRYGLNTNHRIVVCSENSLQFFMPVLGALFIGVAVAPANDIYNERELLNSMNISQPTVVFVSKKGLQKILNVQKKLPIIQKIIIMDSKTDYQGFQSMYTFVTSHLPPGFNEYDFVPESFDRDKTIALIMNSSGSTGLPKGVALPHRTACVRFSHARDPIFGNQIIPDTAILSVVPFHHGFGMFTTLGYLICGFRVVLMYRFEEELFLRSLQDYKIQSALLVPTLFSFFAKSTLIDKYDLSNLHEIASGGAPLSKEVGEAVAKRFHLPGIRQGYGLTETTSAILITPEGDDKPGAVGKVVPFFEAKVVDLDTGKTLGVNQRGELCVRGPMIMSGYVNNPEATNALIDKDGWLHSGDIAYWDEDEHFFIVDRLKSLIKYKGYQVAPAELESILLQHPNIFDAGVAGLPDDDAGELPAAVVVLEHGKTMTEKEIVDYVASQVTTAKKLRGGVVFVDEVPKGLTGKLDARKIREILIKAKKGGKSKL
Sequence of Glucocorticoid receptor (Homo sapiens) (P04150 whole entry, looked up, the tested form may be a part): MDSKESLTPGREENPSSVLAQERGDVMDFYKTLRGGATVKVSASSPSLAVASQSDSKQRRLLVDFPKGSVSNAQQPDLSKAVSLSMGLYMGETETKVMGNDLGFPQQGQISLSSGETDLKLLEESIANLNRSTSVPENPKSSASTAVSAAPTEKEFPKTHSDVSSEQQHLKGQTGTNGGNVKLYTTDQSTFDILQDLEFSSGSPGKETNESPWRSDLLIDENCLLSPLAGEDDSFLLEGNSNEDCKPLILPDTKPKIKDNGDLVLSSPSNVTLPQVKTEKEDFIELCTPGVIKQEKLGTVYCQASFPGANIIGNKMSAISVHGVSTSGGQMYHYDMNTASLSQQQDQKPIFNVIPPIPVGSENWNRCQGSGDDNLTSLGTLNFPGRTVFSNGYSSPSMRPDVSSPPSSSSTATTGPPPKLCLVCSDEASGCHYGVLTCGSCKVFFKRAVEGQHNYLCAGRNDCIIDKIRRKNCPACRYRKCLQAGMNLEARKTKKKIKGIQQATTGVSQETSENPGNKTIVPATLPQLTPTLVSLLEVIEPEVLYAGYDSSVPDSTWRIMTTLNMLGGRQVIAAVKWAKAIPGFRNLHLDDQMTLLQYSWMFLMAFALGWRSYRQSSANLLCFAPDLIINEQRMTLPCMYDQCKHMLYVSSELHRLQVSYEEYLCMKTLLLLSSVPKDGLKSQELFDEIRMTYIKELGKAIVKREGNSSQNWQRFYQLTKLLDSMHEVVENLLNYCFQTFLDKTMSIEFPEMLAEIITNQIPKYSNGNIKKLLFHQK

As to `Cc1ncc([N+](=O)[O-])n1C[C@H](O)CCl`, the compound was called inactive in assay [1], in assay [3], in assay [7] and in [9]. For the same compound, the activity change, negative = inhibition is -7.59% (inactive) in [2] and -1.27% (inactive) in assay [8]. Also, the Potency in assay [4] and in assay [5] was > 20.6 µM (inactive) in each case. The Potency result (in assay [6]; in [10]; in assay [11]; in the assay with C2A; in the assay on CP191; with CP238) was “inactive” each time. In addition, the Potency entry in the assay with CP256, in the assay with FAB9, in the assay on JCK and with SC27B was “inactive” throughout. Besides, the results for the max response in [8] (setting [13]) and in assay [8] (setting [14]) were 8.08% and 6.22%, respectively. The activity, negative = inhibition is 1% (inactive) in [12] (parasite line A) and 10.5% (inactive) in assay [12] (parasite line B).

In the case of `CO[C@@H]1C[C@H](O[C@H]2[C@@H](C)[C@H](O[C@@H]3O[C@@H](C)C[C@@H](N(C)C)[C@@H]3OC(C)=O)[C@H](C)C[C@]3(CO3)C(=O)[C@H](C)[C@H](OC(C)=O)[C@H](C)[C@H](C)OC(=O)[C@@H]2C)O[C@H](C)[C@@H]1OC(C)=O`, the compound was called inactive in [1], in assay [3], in assay [7] and in assay [9]. Moreover, the results for the activity change, negative = inhibition in assay [2] and in assay [8] were 11.7% (inactive) and -1.3% (inactive), respectively. Moreover, the Potency result (in assay [6]; in [10]; in assay [11]; in the assay with C2A; with CP191; with CP238) was “inactive” throughout. The Potency result in the assay with CP256, with FAB9, in the assay with JCK and in the assay with SC27B was “inactive” each time. The max response was -6.43% in assay [8] (setting [13]) and -9.02% in [8] (setting [14]). Moreover, the activity, negative = inhibition in assay [12] (parasite line A) was -21.7% (inactive); in [12] (parasite line B), -14.9% (inactive).

With `C[C@H](O)Cn1cnc2c1c(=O)n(C)c(=O)n2C`, the call in [1], in assay [3], in assay [7] and in assay [9] was inactive. Further, the activity change, negative = inhibition in assay [2] was 18.8% (inactive); in [8] it was 0.562% (inactive). Further, the Potency entry (in assay [6]; in assay [10]; in assay [11]; in the assay with C2A; in the assay on CP191; with CP238) was “inactive” in each case. For the same compound, the Potency entry with CP256, in the assay on FAB9, with JCK and with SC27B was “inactive” in each case. The values for the max response in assay [8] (setting [13]) and in [8] (setting [14]) were -2.3% and -3.77%, respectively. The activity, negative = inhibition in assay [12] (parasite line A) was 7.57% (inactive); in assay [12] (parasite line B), -0.935% (inactive).

In the case of `C[C@@H](C(=O)O)c1ccc(N2Cc3ccccc3C2=O)cc1`, the compound was classed as inactive in assay [1], in assay [3] and in [7]. Moreover, the values for the activity change, negative = inhibition in assay [2] and in [8] were 11.8% (inactive) and -0.476% (inactive), respectively. The Potency in [4] and in assay [5] was > 20.6 µM (inactive) each time. The Potency entry in assay [6] and in assay [10] was “inactive” in each case. Further, the max response in assay [8] (setting [13]) is -8.47%; in assay [8] (setting [14]), -10.4%.

Values taken from PubChem BioAssay (NCATS).
